Calls of active or inactive are those of the source. How the calls were made is not given here.
Target: Pantothenate synthetase (Mycobacterium tuberculosis (strain ATCC 25618 / H37Rv)) (UniProt P9WIL5)
Experiment: Recombinant Mtb pantothenate synthetase (PanC) inhibitors, coupled enzyme, confirmatory (AID 375);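 further: 0% = full reaction with vehicle and 100% = no enzyme background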
Conditions: coupled enzyme assay; at 10 µM, active compounds read high

Sequence of Pantothenate synthetase (Mycobacterium tuberculosis (strain ATCC 25618 / H37Rv)) (P9WIL5 whole entry, looked up): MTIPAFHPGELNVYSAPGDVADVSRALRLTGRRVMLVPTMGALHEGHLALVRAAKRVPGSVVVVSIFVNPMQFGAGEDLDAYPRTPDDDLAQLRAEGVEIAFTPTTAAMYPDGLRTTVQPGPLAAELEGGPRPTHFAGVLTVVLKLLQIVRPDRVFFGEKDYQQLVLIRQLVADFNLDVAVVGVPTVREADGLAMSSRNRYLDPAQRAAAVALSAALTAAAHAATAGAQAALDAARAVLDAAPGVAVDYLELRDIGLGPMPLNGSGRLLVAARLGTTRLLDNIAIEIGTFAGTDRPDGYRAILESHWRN

| SMILES | inhibition |
| --- | --- |
| Fc1cccc(-c2cc3nc4c(c(N5CCN(c6cnccn6)CC5)n3n2)CCCC4)c1 | 0% (inactive) |
| Cn1c(CSc2nc3ccccc3s2)nnc1SCC(=O)NCCN1CCOCC1 | 0% (inactive) |
| CCOC(=O)C1CCN(S(=O)(=O)c2cccc(-c3csc(C)n3)c2)CC1 | 0% (inactive) |
| O=c1c2c(nc3nc(COc4ccccc4)[nH]n13)CCC2 | 0% (inactive) |
| CC(C)n1c(NCc2c[nH]c3ccccc23)nc2ccccc21 | 0% (inactive) |
| O=C(c1cccc(Cl)c1)N1CCN(Cc2ccncc2)CC1 | 0% (inactive) |
| Cc1ccccc1-n1nnc2c(=O)oc3ccccc3c21 | 0% (inactive) |
| CN(C#N)c1nc(N2CCOCC2)nc(N2CCOCC2)n1 | 1% (inactive) |
| CC1=Nn2c(nnc2-c2ccccc2)SC1 | 0% (inactive) |
| O=C(NCCCNC1CCCCC1)c1ccc(/C=N/O)nc1 | 0% (inactive) |
| CN(Cc1nc(-c2ccncc2)no1)S(=O)(=O)c1ccc(Cl)cc1 | 0% (inactive) |
| COC(=O)C1=C(N)Oc2cc(C)n(Cc3ccncc3)c(=O)c2C1c1cccnc1 (stereo not given) | 0% (inactive) |
| Cc1nc(/N=C(\N)Nc2ccccc2)nc2ccccc12 | 0% (inactive) |
| N#C/C(=C(/O)COC(=O)CCC1CCCCC1)c1nc2ccccc2[nH]1 | 6% (inactive) |
| Clc1cccc(Cl)c1COc1ccncc1 | 0% (inactive) |
| CCn1ncc(C2=NOC(C(=O)N3CCC(C(N)=O)CC3)C2)c1C (stereo not given) | 0% (inactive) |
| CC(C)c1nc(N2CCN(C(=O)c3ccco3)CC2)c2c3c(sc2n1)CCCC3 | 1% (inactive) |
| CCOC(=O)CNC(=O)CSc1nnnn1-c1cc(C)ccc1C | 10% (inactive) |
| CCOC(=O)N1CCN(C(=O)CSc2nnc(Cc3ccccc3)o2)CC1 | 0% (inactive) |
| CCOC(=O)C1CCN(c2nc3ccccc3nc2C(C#N)C(=O)OCCOC)CC1 (stereo not given) | 0% (inactive) |

| SMILES | inhibition |
| --- | --- |
| COc1ccc(OCC(=O)N2CCN(C(=O)COc3ccc(Br)cc3)CC2)cc1 | 0% (inactive) |
| CC(C)Cn1c(-c2ccc(F)cc2)n[nH]c1=S | 0% (inactive) |
| Cc1nc(NC(=O)c2csc3ccccc23)sc1C | 0% (inactive) |
| CC(=O)n1nc(-c2ccco2)nc1SCc1ccccc1 | 0% (inactive) |
| CCn1cc(C(=O)NCC2COc3ccccc3O2)c2cc(OC)c(OC)cc2c1=O (stereo not given) | 11% (inactive) |
| Nn1c(SCC(=O)Nc2ccc(F)cc2)nnc1-c1cccnc1 | 0% (inactive) |
| CCOC(=O)c1sc(NS(=O)(=O)c2ccc(NC(C)=O)cc2)nc1C | 0% (inactive) |
| CN(C)C(CNC(=O)Nc1cccc(Cl)c1)c1cccnc1 (stereo not given) | 0% (inactive) |
| Cc1ccc2[nH]c(=O)c(CN(CCCO)S(=O)(=O)c3c(C)ccc4nsnc34)cc2c1 | 6% (inactive) |
| CC(=O)[C@H]1CC[C@H]2[C@@H]3CCC4=CC(=O)CC[C@]4(C)[C@H]3[C@H](O)C[C@]12C | 0% (inactive) |
| COc1cccc(CC(NC(C)=O)C(=O)NC2CCN(c3c4c(nc5ncnn35)CCC4)CC2)c1 (stereo not given) | 5% (inactive) |
| CCc1cc(C)cc(OCCNC(=O)c2ncn[nH]2)c1 | 7% (inactive) |
| Cn1c(=O)c2ncn(CC(=O)NCCOc3ccc(C(C)(C)C)cc3)c2n(C)c1=O | 0% (inactive) |
| Cc1cccc(N(CC(=O)Nc2ccc(CC#N)cc2)S(C)(=O)=O)c1 | 2% (inactive) |
| COC(=O)CSc1nc2sc3c(c2c(=O)n1C1CCCCC1)CCN(C)C3 | 0% (inactive) |
| COc1ccc(CCn2c(-c3ccco3)nc3ccccc3c2=O)cc1OC | 0% (inactive) |
| CCCCC(NS(=O)(=O)c1ccc(OC)cc1)C(=O)O (stereo not given) | 0% (inactive) |
| C=CCNC(=O)CSc1nc2sc(C)c(C)c2c(=O)[nH]1 | 0% (inactive) |
| O=C(Nc1ccccc1)c1cccnc1N1CCOCC1 | 0% (inactive) |
| Cc1nc2sccn2c(=O)c1CCN1CCC(=C(c2ccc(F)cc2)c2ccc(F)cc2)CC1 | 0% (inactive) |

— PubChem BioAssay
